CtBP-E1A inh: blocks the CtBP interaction with E1A | AlphaScreen GST-E1A/His-CtBP binding, 1536-well; hits give low values | activity change, % (concentration not given with the values) | hit rate 0.49% among 340,000 | AID 651724; in the data active = activity change below about -65%; inconclusive = mostly about -30% to -63%
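AlphaScreen with 125 nM GST-E1A and 125 nM His-CtBP (5X stocks) in Tris pH 8.0, 300 mM NaCl, BSA, Tween 20, TCEP. Compounds preincubated 2 h at 37 deg C, then glutathione donor/nickel acceptor beads added for 1 h at 37 deg C in dark.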
TDP1 block: blocks human tyrosyl-DNA phosphodiesterase 1; Q9NUW8; recombinant TDP1, AlphaScreen DNA substrate cleavage; Potency, µM (top dose mostly 130 µM), usual class: inhibitors; hit rate 0.28% among 350,000; AID 485290; also: nearly all actives have a fitted effect of over 40% in size
Target sequence (Q9NUW8 whole entry, looked up): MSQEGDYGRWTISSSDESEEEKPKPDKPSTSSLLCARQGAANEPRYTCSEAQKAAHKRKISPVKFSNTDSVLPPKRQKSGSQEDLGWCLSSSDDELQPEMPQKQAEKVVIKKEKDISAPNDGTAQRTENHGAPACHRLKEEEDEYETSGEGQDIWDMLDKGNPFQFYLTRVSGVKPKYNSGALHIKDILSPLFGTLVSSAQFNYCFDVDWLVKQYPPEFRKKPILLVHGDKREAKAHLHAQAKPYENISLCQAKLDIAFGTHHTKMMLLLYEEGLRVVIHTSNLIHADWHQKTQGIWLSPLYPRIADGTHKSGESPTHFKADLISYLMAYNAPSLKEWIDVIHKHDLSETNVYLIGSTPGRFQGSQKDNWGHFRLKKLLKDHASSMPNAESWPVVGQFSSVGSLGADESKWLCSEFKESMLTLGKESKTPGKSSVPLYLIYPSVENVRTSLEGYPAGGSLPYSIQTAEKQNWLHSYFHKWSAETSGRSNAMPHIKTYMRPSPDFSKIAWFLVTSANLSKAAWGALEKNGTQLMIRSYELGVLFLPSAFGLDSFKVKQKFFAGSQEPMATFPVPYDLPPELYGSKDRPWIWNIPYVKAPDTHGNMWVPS
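Recombinant human Tdp1 (E. coli-expressed, 1 nM final) preincubated with compounds 15 min at room temperature, then 5'-biotin/3'-phosphotyrosine-FITC DNA substrate (15 nM final) added for 5 min. AlphaScreen beads (10 ug/ml final) added 10 min; cleavage lowers signal.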
IL1B secr inh: inhibitors of inflammasome signaling (IL-1 beta secretion); THP-1 LPS/ATP IL-1B secretion, AlphaLISA, 16 h; hits give low values; activity change, % at 57.5 µM; hit rate 4.7% among 360,000; in the data active = activity change below about -50%; inconclusive = mostly about -30% to -49%
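THP-1 cells pretreated 1 hr with compounds (up to 57.5 uM final), then stimulated with LPS (250 ng/mL final) plus ATP (1.25 mM final); secreted IL-1B measured by AlphaLISA after 16 hr, decreased signal indicating inhibition.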
Six1-Eya2 inh: Six1/Eya2 interaction inhibition; Q15475+O00167; AlphaScreen GST-Six1/His-Eya2 binding, biochemical; hits give low values; activity change, % (test concentration not listed); hit rate 0.56% among 360,000; AID 651725; in the data active = activity change below about -65%; inconclusive = mostly about -30% to -63%
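AlphaScreen luminescence read after one hour at 37 °C in darkness. Pin-transferred compounds met GST-Six1 and His-Eya2 protein (5X stock 250 nM/500 nM) plus glutathione donor and Ni-chelate acceptor beads (5X, 50 ug/mL).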
DT40 TDP1 CPT: growth inhibition of DT40 Tdp1-/-;hTDP1 cells with camptothecin (screen for TDP1 inhibitors). chicken DT40 Tdp1-/-;hTDP1 cells + 20 nM CPT, ATP luminescence, 48 h. Potency, µM (doses to about 46.2 µM), usual class: inhibitors. hit rate 12% among 420,000; also: nearly all actives have a fitted effect of over 55% in size
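Chicken DT40 Tdp1-/- cells stably complemented with human TDP1 were seeded at 400 cells/well in medium containing 20 nM camptothecin, exposed to pin-transferred compounds, and grown at 37 °C for at least 48 hr. Viability was read as ATP luminescence.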
TDP1 cell noCPT: qHTS for Inhibitors of human tyrosyl-DNA phosphodiesterase 1 (TDP1): qHTS in cells in absence of CPT; DT40 Tdp1-/- hTDP1 cells, no CPT, ATP luminescence, 48 h; Potency, µM (titrated, usually from 46.2 µM), most hits filed as inhibitors; hit rate 15% among 420,000; also: nearly all actives have a fitted effect of over 55% in size
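No-CPT arm: Tdp1-/-;hTDP1 DT40 cells (400/well) plus compounds, incubated ≥48 hr at 37 °C. Readout CellTiter-Glo luminescence.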
Numbers stand for hits; - = inactive; ? = inconclusive; . = no result shown; [ ] = dose if it differs, or a comment. A selection: hits, their analogues and other compounds. The true share with any hit is near 18%. Unless noted, calls follow the shape of the dose curve; as a rule, active = well fitted curve in the direction sought with a large enough effect; inconclusive = small, poorly fitted or top-dose-only effect, or another doubt; inactive = no such curve, though single readings can be large; an effect the other way counts as inactive or inconclusive.

SMILES | CtBP-E1A inh | TDP1 block | IL1B secr inh | Six1-Eya2 inh | DT40 TDP1 CPT | TDP1 cell noCPT
O=C(Nc1ccc(OC(F)(F)F)cc1)C1CCCCN1S(=O)(=O)c1ccccc1 (stereo unspecified) | - | - | ? | - | ? | 14.6µM
CC1(C(=O)NCc2cccc3ccccc23)CCN1C(=O)C1(c2ccccc2)CC1 (stereo unspecified) | - | . | - | - | ? | ?
O=C(CCc1ccccc1)N1CCN(c2ccccc2F)CC1 | - | - | - | - | - | -
CN(C)C(=O)Nc1ccccc1CC[N+](=O)[O-] | - | - | -64.8 | - | - | -
O=C(CC(C(=O)c1ccccc1)c1ccccc1)c1ccccc1 (stereo unspecified) | - | . | ? | - | ? | 21µM
Cc1ccnn2c(-c3ccccc3)c3c(=O)n(C)c(=O)n(C)c3c12 | . | - | . | . | . | .
O=C(NC(Cc1ccccc1)C(=O)N1CCN(c2ccccc2O)CC1)c1ccccc1 (stereo unspecified) | - | -[0.505 µM] | - | - | ? | 16.4µM
COc1ccnc(CSC(N)=Nc2ccccc2OC)c1 | - | - | - | - | ? | 13µM
COc1ccccc1NC(=O)C1=C(C)Nc2nc3ccccc3n2C1c1ccccc1Cl (stereo unspecified) | . | - | . | . | 15µM | ?
Cc1ccc(NS(=O)(=O)c2ccc(Cl)c(N=Nc3c(O)[nH]c(=O)[nH]c3=O)c2)cc1Cl | - | - | - | - | - | -
O=C(O)c1cc(C(=O)O)cc(-c2ccc(/C=c3/sc4nc5ccccc5n4c3=O)o2)c1 | - | . | - | ? | - | -
O=C(O)c1cccnc1C(=O)N1CCc2c([nH]c3ccccc23)C1C(F)(F)F (stereo unspecified) | - | - | - | - | - | -
CCOC(=O)C1(Cc2ccccc2)CCN(Cc2cnn(-c3ccccc3)c2)CC1 | - | . | - | - | - | ?
Cc1ccc(-c2csc(-c3cc4c([nH]c3=O)CC(c3ccccc3)CC4=O)n2)cc1 (stereo unspecified) | . | - | . | . | 1.46µM | 1.3µM
Cc1ccc(CCN2C(=O)c3ccccc3C2C(=O)NCc2cccnc2)cc1 (stereo unspecified) | - | - | - | - | - | -
Cc1ccc(Cl)cc1NC(=O)c1ccc(NC(=O)N2CCSc3ncccc32)cc1 | . | - | . | . | ? | 21µM
CC(C)(C)c1cc(NC(=O)C2(C)CCN2C(=O)c2ccccc2CCc2ccccc2)no1 (stereo unspecified) | - | . | - | - | ? | 21µM
Fc1ccc(/C=N/Nc2nccnc2Cl)cc1 | - | - | ? | - | - | -
COC(=O)c1ccc(NC(=S)NC(=O)C2CCC2)cc1 | - | - | - | - | - | -
C/C(=N\NC(=O)CCc1ccccc1)C1C(=O)c2ccccc2C1=O | - | - | - | ? | 1.64µM | 2.59µM
COc1ccccc1NC(=O)N1c2ccccc2Sc2ccccc21 | . | . | . | . | 15µM | 15µM
Cc1ccc([N+](=O)[O-])cc1CN1CCN(c2ncc(Cc3ccccc3)cn2)CC1 | - | . | - | - | ? | ?
O=C(CCc1nnc(-c2ccccc2)o1)NC1CCCCC1 | - | - | - | - | - | -
O=C(CSC1=NCCS1)NC(NC(=O)CSC1=NCCS1)c1ccccc1 | - | - | - | - | - | -
OC1c2c(F)cccc2N=C2CCCCN21 (stereo unspecified) | - | . | - | - | 8.2µM | ?
SMILES | CtBP-E1A inh | TDP1 block | IL1B secr inh | Six1-Eya2 inh | DT40 TDP1 CPT | TDP1 cell noCPT
CC1CCC(NS(=O)(=O)c2cccc3nsnc23)CC1 (stereo unspecified) | - | - | - | - | - | -
CC1(C(=O)NCC2CC2)Cc2c(-c3cccc(C(N)=O)c3)ccnc2O1 (stereo unspecified) | - | . | - | - | ? | ?
Cc1ccc(S(=O)(=O)NNc2c3ccccc3nc3ccc(Cl)cc23)cc1 | - | . | - | - | 23µM | 8.2µM
CCCn1nnnc1NCc1ccc(SC)cc1 | - | . | -58 | - | - | -
N#Cc1ccc(-c2nc3c4ccccc4ccn3c2Cc2cccc(Cl)c2)cc1 | - | . | - | - | 16µM | 18µM
Cc1nn(Cc2ccccc2)c(Cl)c1/C=N/NC(=O)c1cccnc1 | . | - | - | - | - | ?
CCc1ccc(CNC(=O)c2ccc(NC(=O)N3CC(C)Sc4ccccc43)cc2)cc1 (stereo unspecified) | . | - | . | . | 10µM | 9.2µM
Cc1ccc2[nH]c(=O)c(C3C(C#N)=C(N)Oc4c3ccc3cccnc43)cc2c1 (stereo unspecified) | -92.3 | - | ? | ? | 20.6µM | 20.6µM
Clc1cccc(-c2ccnc3nc(-n4cccc4)nn23)c1 | - | - | - | - | ? | -
Cc1ccc(S(=O)(=O)N(C)CC(=O)OCC(=O)N2CCN(c3ccccc3)CC2)cc1 | - | - | - | - | - | ?
Cc1oc(-c2ccccc2F)nc1CSCC(=O)N1CCN(c2ccccc2)CC1 | . | - | . | . | 20.6µM | 9.2µM
Clc1ccc(C(c2nnnn2C2CCCC2)N2CCN(Cc3ccncc3)CC2)cc1 (stereo unspecified) | - | - | - | - | ? | ?
Cc1ccc(S(=O)(=O)CCC(=O)NCCC2=CCCCC2)cc1 | - | . | - | - | - | -
COc1ccc(S(=O)(=O)N(CCCN2CCCC2=O)Cc2cc3c(C)cc(C)cc3[nH]c2=O)cc1 | - | - | -54 | - | ? | ?
Cc1ccc(/C=C/c2onc(C)c2S(=O)(=O)N2CCC(C(=O)NCc3ccco3)CC2)cc1 | . | - | . | . | - | -
COC(=O)c1ccc(Cn2nc(-c3ccccc3)ccc2=O)cc1 | - | . | - | - | - | -

From PubChem
